Experimental data as given in PubChem BioAssay (NCATS).
Inconclusive results are not listed. The source made the active and inactive calls. The call rests on the fitted dose curve; in most records, active means well fitted inhibition curve with a large enough effect; inconclusive means small, poorly fitted or top-dose-only effect; inactive means flat fitted curve, though single readings scatter.

How the values were obtained:
Assay in all cases: qHTS profiling for inhibitors of Plasmodium falciparum proliferation (AID 504749); further: nearly all actives have a fitted effect of over 60% in size
[1] = test system: CP191; details: P. falciparum in erythrocytes, SYBR Green DNA, 72 h; series mostly up to 12.8 µM
Method in brief: (§1)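 SYBR Green fluorescence of parasite DNA, read after lysis and overnight dark incubation, measured growth over 72 h in erythrocyte culture at 0.3% parasitemia and 2.5% hematocrit. Data normalised to DMSO and 0.29 uM artemisinin, with plate-drift correction.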

[2] = test system: CP192; details: P. falciparum in erythrocytes, SYBR Green DNA, 72 h; series mostly up to 28.7 µM
Method in brief: as §1

[3] = test system: CP201; details: P. falciparum in erythrocytes, SYBR Green DNA, 72 h; series mostly up to 12.8 µM
Method in brief: as §1

[4] = test system: CP238; details: P. falciparum in erythrocytes, SYBR Green DNA, 72 h; series mostly up to 12.8 µM
Method in brief: as §1

[5] = test system: CP247; details: P. falciparum in erythrocytes, SYBR Green DNA, 72 h; series mostly up to 12.8 µM
Method in brief: as §1

[6] = test system: CP256; details: P. falciparum in erythrocytes, SYBR Green DNA, 72 h; series mostly up to 12.8 µM
Method in brief: as §1

[7] = test system: CP262; details: P. falciparum in erythrocytes, SYBR Green DNA, 72 h; series mostly up to 12.8 µM
Method in brief: as §1

[8] = test system: CP265; details: P. falciparum in erythrocytes, SYBR Green DNA, 72 h; series mostly up to 12.8 µM
Method in brief: as §1

[9] = test system: CP269; details: P. falciparum in erythrocytes, SYBR Green DNA, 72 h; series mostly up to 12.8 µM
Method in brief: as §1

[10] = test system: CP325; details: P. falciparum in erythrocytes, SYBR Green DNA, 72 h; series mostly up to 12.8 µM
Method in brief: as §1

[11] = test system: CP329; details: P. falciparum in erythrocytes, SYBR Green DNA, 72 h; series mostly up to 12.8 µM
Method in brief: as §1

[12] = test system: Dd2; details: P. falciparum in erythrocytes, SYBR Green DNA, 72 h; series mostly up to 12.8 µM
Method in brief: as §1

[13] = test system: FAB9; details: P. falciparum in erythrocytes, SYBR Green DNA, 72 h; series mostly up to 12.8 µM
Method in brief: as §1

[14] = test system: JCK; details: P. falciparum in erythrocytes, SYBR Green DNA, 72 h; series mostly up to 12.8 µM
Method in brief: as §1

[15] = test system: N140; details: P. falciparum in erythrocytes, SYBR Green DNA, 72 h; series mostly up to 12.8 µM
Method in brief: as §1

[16] = test system: P94_40; details: P. falciparum in erythrocytes, SYBR Green DNA, 72 h; series mostly up to 12.8 µM
Method in brief: as §1

[17] = test system: PC15; details: P. falciparum in erythrocytes, SYBR Green DNA, 72 h; series mostly up to 12.8 µM
Method in brief: as §1

[18] = test system: PC26; details: P. falciparum in erythrocytes, SYBR Green DNA, 72 h; series mostly up to 12.8 µM
Method in brief: as §1

[19] = test system: PC49; details: P. falciparum in erythrocytes, SYBR Green DNA, 72 h; series mostly up to 12.8 µM
Method in brief: as §1

[20] = test system: SC27B; details: P. falciparum in erythrocytes, SYBR Green DNA, 72 h; series mostly up to 12.8 µM
Method in brief: as §1

Measured: Potency
Potency means the concentration at half of the fitted maximal effect.

CC[C@@]12CCCN3CCc4c(n(c5ccccc45)C(=O)C1)[C@H]32
inactive: all assays above

CC(C)(C)NC[C@H](O)c1cc(O)cc(O)c1
not listed: [7]
inactive: all other assays above

NC(=O)c1cc[n+](CC2=C(C(=O)O)N3C(=O)[C@@H](NC(=O)[C@H](c4ccccc4)S(=O)(=O)[O-])[C@@H]3SC2)cc1
inactive: [7]
active: [1] 1410 nM | [4] 3550 nM | [5] 3550 nM | [6] 3550 nM | [8] 1410 nM | [9] 1610 nM | [10] 4550 nM | [12] 1260 nM | [13] 3160 nM | [14] 4470 nM | [15] 1410 nM | [16] 1260 nM | [17] 1000 nM | [18] 1810 nM | [19] 3160 nM | [20] 2510 nM

CCn1cc(C(=O)O)c(=O)c2cc(F)c(N3CCN[C@@H](C)C3)c(F)c21
not listed: [10] | [14]
inactive: all other assays above

CCCN(CCC)C(=O)[C@@H](CCC(=O)O)NC(=O)c1ccccc1
inactive: all assays above

C[C@@H]1c2cccc(O)c2C(O)=C2C(=O)[C@@]3(O)C(O)=C(C(N)=O)C(=O)[C@@H](N(C)C)[C@@H]3[C@@H](O)[C@@H]21
active: [12] 3980 nM
not listed: [4] | [6] | [9] | [10] | [16] | [18] | [20]
inactive: all other assays above

CN(C)[C@@H]1C(=O)C(C(N)=O)=C(O)[C@]2(O)C(=O)C3=C(O)c4c(O)ccc(Cl)c4[C@H](O)[C@H]3C[C@@H]12
active: [12] 3160 nM
inactive: all other assays above

O=C(c1ccccc1)c1ccc2n1CC[C@H]2C(=O)O
inactive: all assays above

CO[C@]1(NC(=O)CSCC#N)C(=O)N2C(C(=O)O)=C(CSc3nnnn3C)CS[C@H]21
inactive: all assays above

N[C@@H](CO)C(=O)NNCc1ccc(O)c(O)c1O
inactive: all assays above

C[C@@H](CCc1ccccc1)NC[C@H](O)c1ccc(O)c(C(N)=O)c1
inactive: all assays above

CO/N=C(\C(=O)N[C@@H]1C(=O)N2C(C(=O)O)=C(COC(C)=O)CS[C@@H]12)c1csc(N)n1
inactive: all assays above

CC[C@]1(C)CC(=O)NC1=O
inactive: all assays above

CN1[C@@H]2CC[C@H]1CC(OC(=O)[C@@H](O)c1ccccc1)C2 (some centres not stated)
inactive: all assays above

CC(=O)OCC1=C(C(=O)O)N2C(=O)[C@@H](NC(=O)CSc3ccncc3)[C@@H]2SC1
inactive: all assays above

CC(C)NC[C@H](O)c1cc(O)cc(O)c1
inactive: all assays above

C[C@@H]1COc2c(N3CCN(C)CC3)c(F)cc3c(=O)c(C(=O)O)cn1c23
inactive: all assays above
